Only some compounds are listed: those with a hit (about 27% of all), similar ones and a draw of the others.
CYP2C19 act: human CYP2C19 activators, primary screen, biochemical, luminescence; recombinant CYP2C19, luciferin-H EGE luminescence; stronger effect = higher value; 0 = fully inhibited enzyme, 1 = untreated enzyme; Cytochrome P450 2C19 (Homo sapiens), P33261; 96,000 tested, under 10 active; activation factor at 5 µM;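 active = activation factor of at least 2 at 5 µM in the primary screen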;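 also: 0 = wells with 2.5 mM tranylcypromine and 1 = vehicle-only wells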
CYP2C19 inhib: blockers of cytochrome P450 2C19 activity – biochemical, luminescence, ADME assay, primary screen; P33261; CYP2C19 Supersomes, luciferin-H EGE luminescence, 30 min; inhibition, % at 5 µM; 96,000 compounds, 21% hits;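 active = CYP2C19 inhibition above a set limit at 5 µM in the primary screen, cut at about 50% in these data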;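 also: plate controls were negative control wells for no effect and 2.5 mM tranylcypromine positive control for full effect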
CYP2C9 activ: human CYP2C9 activators, primary screen, biochemical, luminescence; Cytochrome P450 2C9 (Homo sapiens), P11712; recombinant CYP2C9, luciferin-H conversion; stronger effect = higher value; factor 1 = untreated enzyme, 0 = blocked; activation factor at 5 µM; 96,000 compounds, 1.4% hits; AID 1024, 2008;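 active = activation factor of 2 or more for CYP2C9 at a 5 µM dose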;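 also: 0 = sulfaphenazole-blocked wells and 1 = vehicle-only wells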
CYP2C9 inhib: blockers of cytochrome P450 2C9 activity – biochemical, luminescence, ADME assay, primary screen | P11712 | CYP2C9 Supersomes, luciferin-H conversion | inhibition, % at 5 µM | 96,000 compounds, 20% hits;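 active = blocking of liver enzyme CYP2C9 beyond about 50% at 5 µM, limit read from the data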
Cav3 T inh: Cav3.2 calcium influx blockers – cell-based, Fluo-4 calcium fluorescence, FDSS, MLSMR library, primary screen; 100,000 compounds, 4% hits; AID 449739, 2010; Voltage-dependent T-type calcium channel subunit alpha-1H (Homo sapiens), O95180; Cav3.2-expressing cells; stronger effect = lower value; B-score at 10 µM;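 active = single-dose well whose peak fluorescence ratio is a statistical outlier from its plate by either plate-standardised score or position-corrected B-score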
* = called active by the depositor.

Screening COc1cc(S(=O)(=O)N2CCOCC2)ccc1NC(=O)c1cc2c(s1)CCC2 returned CYP2C19 act 0.5, CYP2C19 inhib 46.4, CYP2C9 activ 0.3, CYP2C9 inhib 68.2* and Cav3 T inh -0.594.
Screening O=C(CCc1ccc(S(=O)(=O)NCCc2ccccc2)cc1)N1CCN(Cc2ccc3c(c2)OCO3)CC1 returned CYP2C19 act 0.5, CYP2C19 inhib 53.1*, CYP2C9 activ 0.6, CYP2C9 inhib 43.3 and Cav3 T inh -3.8.
`COc1ccc(CN2CC(C(=O)N3CCOCC3)CC2=O)cc1` (stereo unspecified) gave CYP2C19 act 0.9, CYP2C19 inhib 12.9, CYP2C9 activ 1 and CYP2C9 inhib 0.9.
COCCNc1ncnc2c1cnn2Cc1ccc(Cl)cc1 was read as CYP2C19 act 0.2, CYP2C19 inhib 81.6*, CYP2C9 activ 1.2, CYP2C9 inhib -15.4 and Cav3 T inh 0.615.
CC(C)(C)CN1C(N)=NC[C@@H]1Cc1ccc(O)cc1 was read as Cav3 T inh 0.144.
`CCOc1ccc(NC2c3ccccc3C(=O)N2Cc2ccc3c(c2)OCO3)cc1` (stereo unspecified) gave CYP2C19 act 0, CYP2C19 inhib 99.3*, CYP2C9 activ 0, CYP2C9 inhib 98.5* and Cav3 T inh -3.11.
`CC(CCc1ccccc1)NC(=O)CN1CCN(Cc2ccc(Cl)cc2)C1=O` (stereo unspecified) gave CYP2C19 act 0.3, CYP2C19 inhib 70.8*, CYP2C9 activ 0.4, CYP2C9 inhib 55.8* and Cav3 T inh -8.17*.
Screening Cc1cc(NC(c2ccc(Cl)cc2)c2ccc3cccnc3c2O)no1 (stereo unspecified) returned CYP2C19 act 1.1, CYP2C19 inhib -7.6, CYP2C9 activ 1, CYP2C9 inhib -2.1 and Cav3 T inh -4.08*.
Cc1ccc(-c2nc3ccc(NS(=O)(=O)c4ccccc4)cc3[nH]2)o1 was read as CYP2C19 act 0, CYP2C19 inhib 99.5*, CYP2C9 activ 0 and CYP2C9 inhib 100.3*.
For C=CCNC(=O)c1cc(=O)c2ccccc2o1 the results were CYP2C19 act 0.9, CYP2C19 inhib 8.8, CYP2C9 activ 0.8, CYP2C9 inhib 15.5 and Cav3 T inh 0.426.
Cn1c(=O)cc(SCC(=O)NCC2CCCO2)c2ccccc21 (stereo unspecified) was read as CYP2C19 act 1.2, CYP2C19 inhib -19.1, CYP2C9 activ 2.1*, CYP2C9 inhib -115.0 and Cav3 T inh 0.809.
O=S(=O)(c1cccc(-c2csc(-c3ccccc3)n2)c1)N1CCOCC1 was read as CYP2C19 act 0.5, CYP2C19 inhib 47.3, CYP2C9 activ 0.4, CYP2C9 inhib 61.2* and Cav3 T inh -0.485.
`S=c1[nH]nc(CSc2nc3ccccc3s2)n1Cc1ccccc1` gave CYP2C19 act 1, CYP2C19 inhib 1.3, CYP2C9 activ 0.9, CYP2C9 inhib 9.9 and Cav3 T inh -0.564.
`COC(=O)[C@H](C)[C@@H]1C[C@@]1(C)[C@@H](NC(=O)OCc1ccccc1)c1ccccc1` gave Cav3 T inh -2.67.
CCC(C)(C)NC(=O)C(c1cccn1C)N(C(=O)Cn1nnc2ccccc21)c1ccccc1OC (stereo unspecified) was read as CYP2C19 act 1, CYP2C19 inhib -1.5, CYP2C9 activ 0.9, CYP2C9 inhib 6.0 and Cav3 T inh 0.209.
CCN1CCN(CC(=O)NC2CCCCC2)C(=O)C1=O was read as Cav3 T inh 0.0265.
`c1ccc(-c2nnc(-c3ccco3)o2)cc1` gave CYP2C19 act 0.5, CYP2C19 inhib 50.5*, CYP2C9 activ 1.1, CYP2C9 inhib -14.6 and Cav3 T inh -0.21.
Cc1[nH]ccc(=O)c1OCc1c(Cl)cccc1Cl was read as CYP2C19 act 0.9, CYP2C19 inhib 12.1, CYP2C9 activ 0.8, CYP2C9 inhib 18.2 and Cav3 T inh -0.168.
`CCOCC(=O)Nc1nc2ccccc2s1` gave Cav3 T inh -0.0136.
`COc1ccc(-n2nnnc2SCC(=O)Nc2nnc(C)s2)cc1OC` gave CYP2C19 act 0.6, CYP2C19 inhib 38.8, CYP2C9 activ 0.6 and CYP2C9 inhib 44.8.
CCOc1ccc(NC(=O)CCN2CCN(c3ccccc3)CC2)cc1 was read as CYP2C19 act 0.9, CYP2C19 inhib 8.5, CYP2C9 activ 0.7, CYP2C9 inhib 32.8 and Cav3 T inh 0.234.
Screening Cc1ccc(C(=O)NC(=S)NCC2CCCO2)cc1 (stereo unspecified) returned CYP2C19 act 0.3, CYP2C19 inhib 68.3*, CYP2C9 activ 0.6, CYP2C9 inhib 37.1 and Cav3 T inh 0.906.
For CCc1ccc(-c2nc(CS(=O)CC(=O)NCc3cccnc3)c(C)o2)cc1 (stereo unspecified) the results were CYP2C19 act 0.8, CYP2C19 inhib 15.2, CYP2C9 activ 0.3, CYP2C9 inhib 70.1* and Cav3 T inh 0.574.
Screening CCn1c(SCC(=O)Nc2ccc(C(C)=O)cc2)nc2nc3c(cc2c1=O)CCCC3 returned CYP2C19 act 0.6, CYP2C19 inhib 42.4, CYP2C9 activ 0.3, CYP2C9 inhib 67.6* and Cav3 T inh -1.6.
`COc1ccccc1C1CC(c2ccc(F)cc2)Nc2ncnn21` (stereo unspecified) gave CYP2C19 act 0.6, CYP2C19 inhib 42.0, CYP2C9 activ 1.1 and CYP2C9 inhib -5.7.
Screening CCCNC(=O)CN(c1ccc(F)c(Cl)c1)S(C)(=O)=O returned CYP2C19 act 0.7, CYP2C19 inhib 29.3, CYP2C9 activ 0.9, CYP2C9 inhib 11.5 and Cav3 T inh 0.505.
`Clc1ccc(C(c2nnnn2C2CCCCC2)N(Cc2cccnc2)Cc2ccco2)cc1` (stereo unspecified) gave Cav3 T inh -3.85*.
`NCCOc1ccccc1Cc1ccccc1` gave CYP2C19 act 0.7, CYP2C19 inhib 32.0, CYP2C9 activ 0.8, CYP2C9 inhib 21.6 and Cav3 T inh -0.00299.
`O=C(NCc1ccccc1F)c1cccs1` gave CYP2C19 act 0.4, CYP2C19 inhib 58.8*, CYP2C9 activ 1, CYP2C9 inhib 0.3 and Cav3 T inh 0.199.
COC(=O)c1c(NC(=O)CSc2nnc(-c3ccco3)n2Cc2ccccc2)sc(C)c1C was read as CYP2C19 act 0.8, CYP2C19 inhib 18.4, CYP2C9 activ 0.4, CYP2C9 inhib 61.8* and Cav3 T inh -4.5*.
CC(=O)C1=C(O)C(=O)N(c2cccnc2)C1c1ccc(Cl)cc1 (stereo unspecified) was read as CYP2C19 act 1, CYP2C19 inhib 1.0, CYP2C9 activ 0.8, CYP2C9 inhib 24.2 and Cav3 T inh 1.1.
